Results: PubChem BioAssay
For some assays here: Entries with a potency or affinity are not part of this list. The source made the active and inactive calls. Unless noted, how the calls were made is not given here.

Columns and labels:
[1] = antimalarial activity against Dd2 strain (AID 2302;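 active means growth inhibition above 50% at the single 2 µM test dose, taken to imply half-maximal potency below 2 µM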;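 further: 0% = DMSO untreated growth and 100% = chloroquine plus artemisinin killed control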); conditions: P. falciparum Dd2 in RBCs, LDH growth readout, 72 h; at 2 µM; stronger effect = higher value
[2] = human hepatoma cell viability loss – ATP luminescence, cytotoxicity control for P. falciparum antimalarial project, primary screen (AID 2303;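 active means inhibition above 50%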;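 further: 0% = DMSO wells and 100% = digitonin-killed cells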); conditions: HepG2 viability, 24-48 h, at 10 µM, stronger effect = higher value
[3] = molecular target: L-lactate dehydrogenase (Plasmodium falciparum (isolate CDC / Honduras)) (UniProt Q27743); assay: PfLDH activity inhibition – cell lysate, 3D7 strain, counter-screen for P. falciparum growth inhibition project (AID 2304);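 further: 0% = vehicle and 100% = reference inhibitor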; conditions: P. falciparum 3D7 crude extract, LDH APAD/NBT absorbance; at 2 µM; stronger effect = higher value
L-lactate dehydrogenase (Plasmodium falciparum (isolate CDC / Honduras)), sequence (Q27743 whole entry, looked up): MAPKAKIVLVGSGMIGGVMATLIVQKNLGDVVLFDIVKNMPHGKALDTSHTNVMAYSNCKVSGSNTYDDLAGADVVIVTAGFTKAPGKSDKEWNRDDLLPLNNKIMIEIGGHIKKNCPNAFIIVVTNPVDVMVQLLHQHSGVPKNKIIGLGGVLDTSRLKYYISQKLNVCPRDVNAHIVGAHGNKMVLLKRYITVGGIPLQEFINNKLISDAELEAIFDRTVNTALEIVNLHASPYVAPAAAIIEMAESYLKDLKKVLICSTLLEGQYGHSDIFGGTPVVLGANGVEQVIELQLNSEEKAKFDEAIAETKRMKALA

[4] = inhibition of 3D7 malaria parasite growth – strain 3D7 (AID 2306);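 further: 0% = DMSO wells and 100% = chloroquine plus artemisinin control wells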; conditions: P. falciparum 3D7 erythrocytic growth, LDH absorbance, 72 h; at 2 µM; stronger effect = higher value
[5] = molecular target: Calcium-dependent protein kinase 1 (Plasmodium falciparum (isolate 3D7)) (UniProt P62344); assay: PfCDPK1 kinase inhibitors, biochemical, TCAMS library (AID 1159585; cut-off not given, nearly all actives have IC50 up to about 0.98 µM;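 further: inhibitors leave more ATP so luminescence rises with inhibition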); conditions: recombinant PfCDPK1, Kinase-Glo ATP depletion luminescence
Calcium-dependent protein kinase 1 (Plasmodium falciparum (isolate 3D7)), sequence (P62344 whole entry, looked up): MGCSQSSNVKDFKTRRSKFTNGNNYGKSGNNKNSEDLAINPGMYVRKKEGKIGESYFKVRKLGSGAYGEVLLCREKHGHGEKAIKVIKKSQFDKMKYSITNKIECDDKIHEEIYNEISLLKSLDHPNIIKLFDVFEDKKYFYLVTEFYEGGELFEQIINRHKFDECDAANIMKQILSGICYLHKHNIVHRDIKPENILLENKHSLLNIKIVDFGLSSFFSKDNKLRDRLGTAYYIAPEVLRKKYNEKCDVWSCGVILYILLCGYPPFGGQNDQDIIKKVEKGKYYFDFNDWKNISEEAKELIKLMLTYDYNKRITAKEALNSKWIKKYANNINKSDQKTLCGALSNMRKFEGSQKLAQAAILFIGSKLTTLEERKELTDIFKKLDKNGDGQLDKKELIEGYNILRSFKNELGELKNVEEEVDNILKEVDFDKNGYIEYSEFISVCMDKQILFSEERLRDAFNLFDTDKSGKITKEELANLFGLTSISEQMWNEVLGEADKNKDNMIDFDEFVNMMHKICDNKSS

[6] = molecular target: Plasmodium falciparum protein kinase 6 (PK6, PF3D7_1337100) (UniProt Q8IDW1); assay: PfPK6 kinase inhibitors, biochemical, TCAMS library (AID 1159586); conditions: recombinant PfPK6, Kinase-Glo ATP depletion luminescence
Plasmodium falciparum protein kinase 6 (PK6, PF3D7_1337100), sequence (Q8IDW1 1-305): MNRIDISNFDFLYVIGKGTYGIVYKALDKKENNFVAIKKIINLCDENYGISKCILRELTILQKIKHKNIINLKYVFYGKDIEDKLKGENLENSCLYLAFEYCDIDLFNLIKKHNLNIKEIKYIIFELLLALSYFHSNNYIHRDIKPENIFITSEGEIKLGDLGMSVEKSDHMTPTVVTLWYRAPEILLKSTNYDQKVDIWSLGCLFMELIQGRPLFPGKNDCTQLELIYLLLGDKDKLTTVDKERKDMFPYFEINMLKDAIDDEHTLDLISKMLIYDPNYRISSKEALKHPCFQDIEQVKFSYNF

[7] = molecular target: Protein kinase 7 (PK7), Plasmodium falciparum 3D7 (PF3D7_0213400) (UniProt Q7YTF7); assay: inhibition of Plasmodium PK7 catalytic activity – biochemical, TCAMS antimalarial set, Kinase-Glo luminescence (AID 1159587); conditions: recombinant PfPK7, Kinase-Glo ATP depletion luminescence
Protein kinase 7 (PK7), Plasmodium falciparum 3D7 (PF3D7_0213400), sequence (Q7YTF7 1-343): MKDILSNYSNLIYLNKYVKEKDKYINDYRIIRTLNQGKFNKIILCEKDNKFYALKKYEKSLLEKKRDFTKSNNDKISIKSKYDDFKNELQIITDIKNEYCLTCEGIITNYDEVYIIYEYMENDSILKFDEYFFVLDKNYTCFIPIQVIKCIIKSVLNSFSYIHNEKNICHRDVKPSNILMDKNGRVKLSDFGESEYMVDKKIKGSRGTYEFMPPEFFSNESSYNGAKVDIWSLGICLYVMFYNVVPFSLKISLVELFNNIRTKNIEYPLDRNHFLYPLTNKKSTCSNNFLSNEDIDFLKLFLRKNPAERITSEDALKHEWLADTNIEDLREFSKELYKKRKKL

[8] = molecular target: Calcium-dependent protein kinase 4 (Plasmodium falciparum (isolate 3D7)) (UniProt Q8IBS5); assay: PfCDPK4 kinase inhibitors, biochemical, TCAMS library (AID 1159588; cut-off not given, nearly all actives have IC50 up to about 0.91 µM); conditions: recombinant PfCDPK4, Kinase-Glo ATP depletion luminescence
Calcium-dependent protein kinase 4 (Plasmodium falciparum (isolate 3D7)), sequence (Q8IBS5 whole entry, looked up): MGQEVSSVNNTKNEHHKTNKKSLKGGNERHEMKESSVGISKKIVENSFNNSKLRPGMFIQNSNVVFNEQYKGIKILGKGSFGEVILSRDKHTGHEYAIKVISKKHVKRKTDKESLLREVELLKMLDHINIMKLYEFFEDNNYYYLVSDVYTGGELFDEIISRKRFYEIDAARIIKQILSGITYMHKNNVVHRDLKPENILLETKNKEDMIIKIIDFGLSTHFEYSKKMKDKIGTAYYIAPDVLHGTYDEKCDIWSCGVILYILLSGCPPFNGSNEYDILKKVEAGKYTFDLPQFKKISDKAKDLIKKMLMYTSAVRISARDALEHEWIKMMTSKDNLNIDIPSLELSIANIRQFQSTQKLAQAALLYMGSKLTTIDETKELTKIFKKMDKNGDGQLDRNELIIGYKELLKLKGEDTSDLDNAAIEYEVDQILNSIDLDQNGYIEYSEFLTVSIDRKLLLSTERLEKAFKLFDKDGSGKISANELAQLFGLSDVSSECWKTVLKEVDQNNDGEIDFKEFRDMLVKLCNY

O=C(NCc1ccc(C(=O)NC2CCCCCC2)cc1)c1ccc(O)c(-c2ccc(Cl)c(Cl)c2)c1
active: growth inhibition [4] 83%
inactive: growth inhibition [1] 21% | inhibition [2] -1% | inhibition [3] -3% | outcome [5] | outcome [6] | outcome [7] | outcome [8]

COc1ccccc1NS(=O)(=O)c1cc(C(=O)Nc2ccc(N3CCOCC3)c(S(=O)(=O)Nc3ccccc3Cl)c2)ccc1Cl
active: growth inhibition [4] 97%
inactive: growth inhibition [1] 25% | inhibition [2] -3% | inhibition [3] -2% | outcome [5] | outcome [6] | outcome [7] | outcome [8]

O=C(Nc1ccc(Cl)cc1)Nc1ccc2nonc2c1
active: growth inhibition [1] 77% | growth inhibition [4] 94%
inactive: inhibition [2] -25% | inhibition [3] -4% | outcome [5] | outcome [6] | outcome [7] | outcome [8]

CN1CCN(CCCN(Cc2ccc(-c3ccc(CNCCc4ccccc4)cc3)cc2)C(=O)c2cccs2)CC1
active: growth inhibition [1] 78% | growth inhibition [4] 98%
inactive: inhibition [2] 32% | inhibition [3] 3% | outcome [5] | outcome [6] | outcome [7] | outcome [8]

Cc1cc(Nc2ccc(C)c(Cl)c2)n2nc(C(F)(F)F)nc2n1
active: growth inhibition [1] 97% | growth inhibition [4] 98%
inactive: inhibition [2] 2% | inhibition [3] 2% | outcome [5] | outcome [6] | outcome [7] | outcome [8]

CC(C)(CNCc1ccc(C(F)(F)F)cc1)c1nc(-c2ccc(Cl)c(O)c2)c(-c2ccncc2)[nH]1
active: growth inhibition [1] 98% | growth inhibition [4] 101%
inactive: inhibition [2] 42% | inhibition [3] -1% | outcome [5] | outcome [6] | outcome [7] | outcome [8]

Cc1ccccc1NC(=S)NC1CCN(CCCCCNC(=O)/C=C/c2ccc(Cl)c(Cl)c2)CC1
active: growth inhibition [4] 99%
inactive: growth inhibition [1] 7% | inhibition [2] 14% | inhibition [3] 2% | outcome [5] | outcome [6] | outcome [7] | outcome [8]

O=C(NCC1CCN(CC2CCCCC2)C1)c1cc(-c2cccc(Cl)c2)cs1 (stereo not given)
inactive: growth inhibition [1] 8% | inhibition [3] 5% | outcome [5] | outcome [6] | outcome [7] | outcome [8]
active: inhibition [2] 51% | growth inhibition [4] 85%

Cc1cccc2[nH]c(-c3cccc(-c4ccc(CN5CCCC5CN)cc4)c3)nc12 (stereo not given)
active: growth inhibition [4] 101%
inactive: growth inhibition [1] 47% | inhibition [2] 19% | inhibition [3] 3% | outcome [5] | outcome [6] | outcome [7] | outcome [8]

O=c1cc(NCCCN(Cc2cc3c(Cl)cc(Cl)cc3[nH]2)Cc2cc3c(Cl)cc(Cl)cc3[nH]2)[nH]c2ccccc12
inactive: inhibition [2] 23% | inhibition [3] -6% | outcome [5] | outcome [6] | outcome [7] | outcome [8]
active: growth inhibition [1] 80% | growth inhibition [4] 87%

Cc1ccccc1C1CCN(C2CCC(NC(=O)c3ccc(-c4ccccn4)s3)CC2)CC1 (stereo not given)
inactive: growth inhibition [1] 17% | inhibition [2] 32% | inhibition [3] -1% | outcome [5] | outcome [6] | outcome [7] | outcome [8]
active: growth inhibition [4] 87%

CN1CCC(N2CCN(Cc3cccc(-c4ccc(-c5nc6ccc(C(F)(F)F)cc6[nH]5)cc4)c3)CC2)CC1
inactive: inhibition [3] 4% | outcome [5] | outcome [6] | outcome [7] | outcome [8]
active: growth inhibition [1] 91% | inhibition [2] 100% | growth inhibition [4] 101%

CCC(C)c1ccc(O)c(NC(=O)c2cncc(Br)c2)c1 (stereo not given)
inactive: growth inhibition [1] 16% | inhibition [2] -13% | inhibition [3] -4% | outcome [5] | outcome [6] | outcome [7] | outcome [8]
active: growth inhibition [4] 100%

COc1cc(Nc2nccc(N3CCC(NC(=O)c4cccc(C#N)c4)C3)n2)cc(OC)c1OC (stereo not given)
inactive: inhibition [2] 13% | inhibition [3] -8% | outcome [5] | outcome [6] | outcome [7] | outcome [8]
active: growth inhibition [1] 76% | growth inhibition [4] 91%

COc1cc(Cc2cnc(N)nc2N)c2c(c1OC)OC(C)C=C2 (stereo not given)
active: growth inhibition [4] 87%
inactive: growth inhibition [1] 1% | inhibition [2] -1% | inhibition [3] 6% | outcome [5] | outcome [6] | outcome [7] | outcome [8]

O=C(NCc1cccc(F)c1)Nc1ccc(-c2cccc(-c3nc4ccccc4[nH]3)c2)cc1
active: growth inhibition [4] 86%
inactive: growth inhibition [1] 2% | inhibition [2] 14% | inhibition [3] 0% | outcome [5] | outcome [6] | outcome [7] | outcome [8]

Cc1noc(C)c1-c1ccc2c(Nc3cccc4c3-c3ccccc3C4=O)c(C(=O)NCc3ccccc3I)cnc2c1
active: growth inhibition [1] 99% | growth inhibition [4] 99%
inactive: inhibition [2] 27% | inhibition [3] 2% | outcome [5] | outcome [6] | outcome [7] | outcome [8]

c1cc(CNCc2ccc3c(c2)OCO3)cc(-c2cccc(CNc3ccc4ncccc4c3)c2)c1
inactive: growth inhibition [1] 27% | inhibition [2] 18% | inhibition [3] -4% | outcome [5] | outcome [6] | outcome [7] | outcome [8]
active: growth inhibition [4] 98%

O=C(NC1CCCCC1)c1csc(C2CCCN(C(=O)c3ccc(O)c(-c4cccc(C(F)(F)F)c4)c3)C2)n1 (stereo not given)
active: growth inhibition [1] 85% | growth inhibition [4] 96%
inactive: inhibition [2] 8% | inhibition [3] 5% | outcome [5] | outcome [6] | outcome [7] | outcome [8]

Cn1c(O)c(N=NC(=S)N2CCOCC2)c2ccccc21
inactive: inhibition [3] 6% | outcome [5] | outcome [6] | outcome [7] | outcome [8]
active: growth inhibition [1] 54% | inhibition [2] 57% | growth inhibition [4] 95%

CN(CCCN(C)c1cc(NC(=O)c2ccc(F)cc2)ccn1)Cc1cccc(F)c1
active: growth inhibition [1] 60% | growth inhibition [4] 83%
inactive: inhibition [2] -5% | inhibition [3] -1% | outcome [5] | outcome [6] | outcome [7] | outcome [8]

CC(C)CCNC(=O)C1Cc2c([nH]c3ccc(Br)cc23)C2(CCN(CCc3ccccc3)CC2)N1 (stereo not given)
inactive: inhibition [2] 25% | inhibition [3] 2% | outcome [5] | outcome [6] | outcome [7] | outcome [8]
active: growth inhibition [1] 61% | growth inhibition [4] 101%

CCN(CC)CCn1c(=N)n(CC(O)c2ccc(Cl)c(Cl)c2)c2ccccc21 (stereo not given)
inactive: inhibition [2] 35% | inhibition [3] 6% | outcome [5] | outcome [6] | outcome [7] | outcome [8]
active: growth inhibition [1] 88% | growth inhibition [4] 99%

Cc1[nH]c(C)c(-c2ccc(Oc3ccc(Cl)cc3)cc2)c(=O)c1Br
active: growth inhibition [1] 96% | growth inhibition [4] 97%
inactive: inhibition [2] 12% | inhibition [3] -4% | outcome [5] | outcome [6] | outcome [7] | outcome [8]

CC(=O)N1CCC(C(=O)Nc2ccc(-c3cccc(-c4nc5c(C)cccc5[nH]4)c3)cc2)CC1
active: inhibition [2] 85% | growth inhibition [4] 84%
inactive: growth inhibition [1] 27% | inhibition [3] -1% | outcome [5] | outcome [6] | outcome [7] | outcome [8]

FC(F)(F)c1cnc(Sc2nnc(-c3ccco3)o2)c(Cl)c1
inactive: inhibition [2] -1% | inhibition [3] -4% | outcome [5] | outcome [6] | outcome [7] | outcome [8]
active: growth inhibition [1] 97% | growth inhibition [4] 98%

CC(C)N1CCN(C(CN2CCN(CCCOc3ccc4ccccc4c3)CC2)c2ccc(F)cc2)CC1 (stereo not given)
inactive: inhibition [3] 5% | outcome [5] | outcome [6] | outcome [7] | outcome [8]
active: growth inhibition [1] 91% | inhibition [2] 59% | growth inhibition [4] 101%

CN1CC[C@@H](Oc2cc(NC(=O)Nc3ccc(Cl)c(C(F)(F)F)c3)ccc2Cl)C1
inactive: inhibition [2] 17% | inhibition [3] 0% | outcome [5] | outcome [6] | outcome [7] | outcome [8]
active: growth inhibition [1] 68% | growth inhibition [4] 100%

Cc1cc(NC(=O)c2coc3cc(F)c(N4C[C@@H](C)N(C)[C@@H](C)C4)cc23)cnc1-c1ccc(C#N)cc1
inactive: inhibition [2] 35% | inhibition [3] -3% | outcome [5] | outcome [6] | outcome [7] | outcome [8]
active: growth inhibition [1] 71% | growth inhibition [4] 99%

CCNc1cc(C(=O)N[C@@H](Cc2ccccc2)[C@H](O)CNC(C)C)cc(N2CC(c3ccccc3)CCS2(=O)=O)c1 (stereo not given in full)
active: growth inhibition [1] 99% | growth inhibition [4] 98%
inactive: inhibition [2] 0% | inhibition [3] -1% | outcome [5] | outcome [6] | outcome [7] | outcome [8]

Cc1ccc(Nc2nc(C)cc(NC3CCN(C)CC3)n2)cc1
inactive: growth inhibition [1] 21% | inhibition [2] 14% | inhibition [3] 2% | outcome [5] | outcome [6] | outcome [7] | outcome [8]
active: growth inhibition [4] 100%

Cc1csc(-c2nc(NCCc3c(C)noc3C)ncc2-c2ccsc2)n1
active: growth inhibition [1] 82% | growth inhibition [4] 90%
inactive: inhibition [2] 6% | inhibition [3] -4% | outcome [5] | outcome [6] | outcome [7] | outcome [8]

N#Cc1cccc(NC(=O)Nc2ccc(-c3ccc(-c4nc5ccc(C(F)(F)F)cc5[nH]4)cc3)cc2)c1
active: growth inhibition [1] 100% | inhibition [2] 51% | growth inhibition [4] 102%
inactive: inhibition [3] -2% | outcome [5] | outcome [6] | outcome [7] | outcome [8]

N=c1ccn(CC(=NO)c2ccc(Cl)c(Cl)c2)cc1
inactive: inhibition [2] 23% | inhibition [3] -2% | outcome [5] | outcome [6] | outcome [7] | outcome [8]
active: growth inhibition [1] 81% | growth inhibition [4] 87%

CC(C)(C)c1ccc(S(=O)(=O)Nc2cc(Cl)ccc2Cn2ccc(N3CCNCC3)nc2=O)cc1
active: growth inhibition [1] 74% | growth inhibition [4] 95%
inactive: inhibition [2] -9% | inhibition [3] 2% | outcome [5] | outcome [6] | outcome [7] | outcome [8]

COc1cc(C)nc2ccc(NC(=O)Nc3cccc4ccccc34)cc12
inactive: growth inhibition [1] 48% | inhibition [2] 27% | inhibition [3] -3% | outcome [5] | outcome [6] | outcome [7] | outcome [8]
active: growth inhibition [4] 91%

CCN(CC)CCN(Cc1ccc(-c2ccc(C(F)(F)F)cc2)cc1)C(=O)Cn1c(CCc2ccc(F)c(F)c2)nc(=O)c2ccccc21
inactive: inhibition [2] 31% | inhibition [3] 3% | outcome [5] | outcome [6] | outcome [7] | outcome [8]
active: growth inhibition [1] 62% | growth inhibition [4] 99%

COc1cc2nc(NCCN3CCOCC3)n3nc(-c4ccccc4)nc3c2cc1OC
active: growth inhibition [1] 98% | growth inhibition [4] 96%
inactive: inhibition [2] 15% | inhibition [3] -3% | outcome [5] | outcome [6] | outcome [7] | outcome [8]

O=C(Nc1cccc(F)c1)N1CCC(CN2CCOC(c3ccccc3)(c3ccccc3)C2)CC1
inactive: inhibition [2] 12% | inhibition [3] 7% | outcome [5] | outcome [6] | outcome [7] | outcome [8]
active: growth inhibition [1] 97% | growth inhibition [4] 96%

O=C(Nc1ccc2c(c1)CCN(C1CCC1)CC2)c1ccc(-c2cn3ccccc3n2)cc1
inactive: growth inhibition [1] 42% | inhibition [2] 13% | inhibition [3] 2% | outcome [5] | outcome [6] | outcome [7] | outcome [8]
active: growth inhibition [4] 102%
